# Screening results (PubChem)
# TDP1 inh: qHTS Assay for Inhibitors of Tyrosyl-DNA Phosphodiesterase (TDP1). Tyrosyl-DNA phosphodiesterase 1 (Homo sapiens), Q9NUW8. recombinant TDP1, AlphaScreen DNA substrate cleavage. Potency, µM (highest dose often 130 µM), for the others: at the top dose activity change, negative = inhibition, actives largely listed as inhibitors. hit rate 0.28% among 350,000. AID 485290, 2010; also: potency is read from the fitted curve at half-maximal effect; % is scaled to controls: 0 for no effect and ±100 for the full control effect; nearly all actives have a fitted effect of over 40% in size
# Target sequence (Q9NUW8 whole entry, looked up): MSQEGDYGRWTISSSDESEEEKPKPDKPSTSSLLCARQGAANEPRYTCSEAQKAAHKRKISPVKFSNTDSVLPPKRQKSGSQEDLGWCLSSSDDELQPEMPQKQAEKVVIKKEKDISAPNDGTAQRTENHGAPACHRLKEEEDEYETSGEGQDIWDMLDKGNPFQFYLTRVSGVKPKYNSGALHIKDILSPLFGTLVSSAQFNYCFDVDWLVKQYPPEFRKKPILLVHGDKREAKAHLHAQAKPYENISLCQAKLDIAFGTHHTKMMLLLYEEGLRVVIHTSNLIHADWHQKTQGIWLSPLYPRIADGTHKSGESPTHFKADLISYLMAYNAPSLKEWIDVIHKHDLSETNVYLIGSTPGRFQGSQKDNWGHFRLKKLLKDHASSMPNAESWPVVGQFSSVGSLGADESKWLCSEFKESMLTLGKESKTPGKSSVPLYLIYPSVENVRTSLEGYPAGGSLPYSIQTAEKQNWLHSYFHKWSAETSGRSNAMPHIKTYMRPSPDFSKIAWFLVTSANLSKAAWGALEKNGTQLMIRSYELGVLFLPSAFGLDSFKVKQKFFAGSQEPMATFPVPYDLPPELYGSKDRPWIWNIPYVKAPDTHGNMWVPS
#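 Steps: enzyme plus compound, 15 min RT; add biotin/phosphotyrosine-FITC oligonucleotide (15 nM final), react 5 min; add donor/acceptor beads (10 ug/ml final), 10 min; read AlphaScreen. Tdp1 at 1 nM final.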
# TGFb SMAD3 inh: qHTS for Inhibitors of TGF-b; HepG2 CAGA-GFP TGF-b/SMAD3 reporter, GFP fluorescence, 18 h; TGF-beta stimulated, 500 pg/mL final; Potency, µM (series often up to 46.1 µM), without a hit: at the highest dose activity, negative = inhibition, usual class: inhibitors; hit rate 1.2% among 410,000; also: potency is read from the fitted curve at half-maximal effect; % is scaled to controls: 0 for no effect and ±100 for the full control effect; nearly all actives have a fitted effect of over 65% in size
#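 HEPG2 CAGA-GFP cells (1000/well, DMEM with 1% FBS) were pre-incubated 2 h at 37 degrees C, given compound by pin tool, then stimulated with TGF-beta at 500 pg/mL final for 18 h before per-cell GFP fluorescence imaging.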
# IL-1B inflam inh: qHTS for Inhibitors of Inflammasome Signaling: IL-1-beta AlphaLISA Primary Screen | THP-1 LPS/ATP IL-1B secretion, AlphaLISA, 16 h; hits give low values | activity change, % at 57.5 µM | hit rate 4.7% among 360,000 | AID 743279, 2014; in the data active = activity change below about -50%; inconclusive = mostly about -30% to -49%; also: % is scaled to controls: 0 for no effect and ±100 for the full control effect
#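 THP-1 cells pretreated 1 hr with compounds (up to 57.5 uM final), then stimulated with LPS (250 ng/mL final) plus ATP (1.25 mM final); secreted IL-1B measured by AlphaLISA after 16 hr, decreased signal indicating inhibition.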
# DT40 TDP1 CPT: qHTS for Inhibitors of human tyrosyl-DNA phosphodiesterase 1 (TDP1): qHTS in cells in presence of CPT. chicken DT40 Tdp1-/-;hTDP1 cells + 20 nM CPT, ATP luminescence, 48 h. Potency, µM (top dose mostly 46.2 µM), for inactives: at the top dose activity change, negative = growth inhibition, hits mostly inhibitors. hit rate 12% among 420,000. AID 686979, 2013; also: potency is read from the fitted curve at half-maximal effect; % is scaled to controls: 0 for no effect and ±100 for the full control effect; nearly all actives have a fitted effect of over 55% in size
#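 Chicken DT40 Tdp1-/- cells complemented with human TDP1, 400 cells/well, exposed to compounds plus 20 nM camptothecin for at least 48 h at 37 C; viability read as ATP content by CellTiter-Glo luminescence.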
# DT40 TDP1 no CPT: qHTS for Inhibitors of human tyrosyl-DNA phosphodiesterase 1 (TDP1): qHTS in cells in absence of CPT; AID 686978, 2013; hit rate 15% among 420,000; DT40 Tdp1-/- hTDP1 cells, no CPT, ATP luminescence, 48 h; Potency, µM (series often up to 46.2 µM), inactives show at the highest dose activity change, negative = growth inhibition, hits mostly inhibitors; also: potency is read from the fitted curve at half-maximal effect; % is scaled to controls: 0 for no effect and ±100 for the full control effect; nearly all actives have a fitted effect of over 55% in size
#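 No-CPT arm: Tdp1-/-;hTDP1 DT40 cells (400/well) plus compounds, incubated ≥48 hr at 37 °C. Readout CellTiter-Glo luminescence.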
# HepG2 viability: qHTS for Inhibitors of TGF-b: Cytotox Counterscreen. HepG2 CAGA-GFP viability, ATP luminescence, 18 h. Potency, µM (top dose mostly 46.1 µM), without a hit: at the top dose activity change, negative = cytotoxicity, hits mostly cytotoxic. hit rate 0.76% among 410,000; also: potency is read from the fitted curve at half-maximal effect
#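 CellTiter-Glo luminescence gave cytotoxicity after 18 hours at 37 degrees C. The cells were HepG2 CAGA-GFP in 1% FBS DMEM, stimulated with 500 pg/mL TGF-beta after compound addition. %Activity was normalised to no-cell wells (complete cell-killing) and DMSO (no toxicity), and curves were fitted and classified.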
# * marks the source's active call; other numbers are inactive results; i = inactive; ? = inconclusive; · = not tested or not shown; [ ] = remark or other dose. Shown are actives, neighbours in structure and some others; about 19% of the full set was active somewhere. Unless noted, calls follow the shape of the dose curve; as a rule, active = well fitted curve in the direction sought with a large enough effect; inconclusive = small, poorly fitted or top-dose-only effect, or another doubt; inactive = no such curve, though single readings can be large; an effect the other way counts as inactive or inconclusive.
SMILES,TDP1 inh,TGFb SMAD3 inh,IL-1B inflam inh,DT40 TDP1 CPT,DT40 TDP1 no CPT,HepG2 viability
O=C(/C=C/c1ccccc1)NC(NC(=S)Nc1ccc(Cl)cc1Cl)C(Cl)(Cl)Cl (centres undefined),5%,?,-10,21µM*,18µM*,-45%
COc1ccc(CCNC(=O)c2cc3cc(Cl)ccc3nc2N)cc1OC,·,·,9,13µM*,8.2µM*,·
Cc1ccc(NC(=O)CSc2nc(=O)n(CCCN3CCOCC3)c3c2CCCC3)cc1F,-6%,-12%,-85*,1%,-18%,-30%
COc1ccc(Cn2c(C(=O)O)c(CNC3CCCCCC3)c3ccc(OC)cc32)cc1,0%,?,·,16µM*,?,-51%
COc1cc(Nc2nc(SCc3ccccc3F)nc3ccccc23)cc(OC)c1,1%,?,·,?,18µM*,-31%
CCCC(=O)Nc1nc(C(=O)OCC)cs1,-1%,-3%,0,-2%,-18%,-8%
CCn1c(SCC(=O)N2CCN(c3ccccc3)CC2)nnc1-c1c[nH]c2ccccc12,2%,-13%,10,21µM*,?,-18%
COc1ccc(O)c(/C=N/Nc2nc(Nc3ccccc3)nc(-n3nc(C)cc3C)n2)c1,13%,?,-23,0.58µM*,0.52µM*,-48%
O=C(Nc1ccccn1)c1ccc(Br)s1,·,-10%,-64*,1%,-17%,-19%
Cc1cc(-n2c(C)nc3ccccc3c2=O)ccc1NC(=O)c1cccc([N+](=O)[O-])c1,5%,-29%,·,16µM*,12µM*,-11%
CCCN(CC(=O)Nc1ccccc1OC)CC(=O)c1c(N)n(Cc2ccccc2)c(=O)n(C)c1=O,·,?,-14,?,?,-41%
COc1ccc(Oc2nc3c(c(=O)n(Cc4ccccc4Cl)c(=O)n3C)n2C)cc1,0%,-7%,·,?,6.5µM*,-14%
COc1cc2c(-c3ccc4cc[nH]c4c3)c(-c3ccsc3)oc(=O)c2cc1OC,0%,?,-19,18µM*,21µM*,1%
COc1ccccc1CNC(=O)COc1ccccc1C(=O)c1cnn(-c2ccccc2)c1,0%,-29%,-7,23µM*,?,-15%
CCc1nc(SCC(=O)N2CCCC2)c2ccccc2n1,2%,3%,-94*,-1%,-10%,-2%
COc1ccc(-c2c(O)c3cc(O)cc(O)c3oc2=O)cc1,11%,·,·,·,·,·
CN(C(=O)CCc1nnc(-c2ccc(-c3ccccc3)cc2)o1)C1CCOCC1,3%,-1%,5,?,13µM*,5%
CCCCCCCCCCCCCCCCCCNC(=O)OC1CCN(C(=O)OC[C@H](COC(=O)N(Cc2cccc[n+]2CC)C(=O)c2ccccc2OC)OC)CC1,·,·,·,12µM*,12µM*,·
COc1ccc(C(=O)NC(C)c2ccccc2)cc1Br (centres undefined),0%,-8%,-3,-7%,-14%,-5%
CC(=O)c1c(C)[nH]c(C(=O)Nc2cccc(S(=O)(=O)N3CCOCC3)c2)c1C,0%,-26%,67,?,?,-23%
O=C(NC(=S)Nc1ccccc1N1CCCC1)c1cccs1,10%,-17%,29,16µM*,15µM*,-26%
Fc1cccc(-c2cc3nc4c(c(N5CCC6(CC5)OCCO6)n3n2)CCCC4)c1,3%,-4%,-70*,21µM*,23µM*,4%
Cc1noc(C)c1C(=O)N1CCC2(CC1)CN(C(=O)Nc1cccc(F)c1)C2,·,·,·,-7%,-1%,·
Cn1cc(Br)c(-c2cccc(NC(=O)CCCC(=O)O)c2)n1,-3%,1%,92,-1%,0%,1%
CCCNC(=O)c1cc(C2CCCCN2C(=O)c2cc(F)ccc2C)on1 (centres undefined),·,5%,38,-28%,-22%,1%
SMILES,TDP1 inh,TGFb SMAD3 inh,IL-1B inflam inh,DT40 TDP1 CPT,DT40 TDP1 no CPT,HepG2 viability
CCOc1cc2c(C#N)c(N3CCCC3)nc(N)c2c(N)n1,·,24%,-13,-11%,-8%,0%
CN(C(=O)c1ccc2c(c1)N(Cc1ccccc1F)C(=O)c1ccccc1S2)C1CCCCC1,7%,-24%,·,?,23µM*,-12%
O=C1NC2(CCCCCC2)C(=O)N1Cc1ccc(Cl)cc1Cl,3%[0.0935 µM],-12%,-63*,-12%,?,-1%
Cc1ccc(NC(=O)COC(=O)c2ccc([N+](=O)[O-])s2)c(C)c1,-2%,1%,26,-7%,21%,-14%
CC1CCN(S(=O)(=O)c2cccc(C(=O)N(Cc3ccccc3)c3ccccn3)c2)CC1,-5%,-18%,0,?,?,-11%
CC(=O)Nc1ccc(-c2ccnc3c2CC(C)(C(=O)Nc2ccc(F)c(Cl)c2)O3)cc1 (centres undefined),·,-27%,-62*,?,23µM*,0%
C=C(C)C(=O)OC1(C(F)(F)F)Oc2cc(C)ccc2NC1=O (centres undefined),-4%,?,-73*,16µM*,16µM*,-36%
NC(=O)CN1CCN(c2cccc(Cl)c2)CC1,4%,6%,-8,0%,-10%,9%
CC(C)c1ccc(NC(=O)CSc2nc(=O)n(Cc3ccccn3)c3c2CCC3)cc1,-3%,?,·,23µM*,18µM*,-25%
O=C(Nc1cccnc1)c1cnn2c(C(F)F)cc(C3CC3)nc12,3%,-5%,-16,15µM*,5.2µM*,-29%
CCC(C)C1/C=C\CCCC(=O)N1Cc1ccc(C)cc1 (centres undefined),0%,·,·,·,·,·
Cc1ccc(S(=O)(=O)c2nc(-c3ccccc3Cl)oc2NCCCN2CCOCC2)cc1,2%,8%,i,?,26µM*,0%
CCOc1ccc(NC(=O)/C(C#N)=C\c2ccc(N3CCCC3)c(C)c2)cc1,·,37%,-23,?,?,9%
CCS(=O)(=O)Nc1cc(C(=O)N2CCCN(C=O)CC2)c2c(c1)nc(-c1ccccc1)n2C,·,·,·,4%,-4%,·
